Our source for the cytotoxicity call values is the antibiotic and cytotoxicity screens of Wong et al. (2023).

About 3,300 (8.5%) of roughly 39,000 compounds were called active. Many of the other results were omitted from the sample, so actives are more common in it than they were.

This assay deals with HepG2. The assay is described as follows: cytotoxicity call (relative viability < 0.9). Conditions: 10 µM.
`C[C@H](CO)N1C[C@H](C)[C@@H](CN(C)CC2CCCCC2)OCCCC[C@H](C)Oc2ccc(NS(=O)(=O)c3ccc(Cl)cc3)cc2C1=O`: the cytotoxicity call was “inactive”.
`Cc1noc(C)c1NC(=O)Nc1ccc2c(c1)C(=O)N([C@H](C)CO)C[C@H](C)[C@H](CN(C)C(=O)Nc1ccc(C(F)(F)F)cc1)OCCCC[C@H](C)O2`: the cytotoxicity call was “inactive”.
For `C[C@H]1CN([C@@H](C)CO)C(=O)c2cc(NC(=O)Cn3cnnn3)ccc2O[C@H]1CN(C)S(=O)(=O)c1cccs1` the value was “inactive”; for `C[C@H](CO)N1C[C@H](C)[C@@H](CN(C)Cc2ccc(C(F)(F)F)cc2)OCCCC[C@H](C)Oc2ccc(NS(=O)(=O)c3cccs3)cc2C1=O`, “inactive”; for `C=CC[C@H](CC(=O)N(CCO)Cc1ccccc1)C(=O)N[C@H](COC(=O)[C@@H](CC=C)Cc1ccc(F)cc1)Cc1c[nH]c2ccccc12`, “inactive”.
In the case of `C[C@@H]1CCCCO[C@@H](CN(C)Cc2ccc(Cl)c(Cl)c2)[C@H](C)CN([C@H](C)CO)C(=O)c2cc(NC(=O)NC3CCCCC3)ccc2O1` it was “inactive”.
Take `C[C@@H]1CN([C@@H](C)CO)C(=O)c2cc(NC(=O)Nc3ccc(C(F)(F)F)cc3)ccc2O[C@H]1CN(C)Cc1ccc(-c2ccccc2)cc1`: the cytotoxicity call is “active”.
For `C[C@@H]1CN([C@@H](C)CO)C(=O)Cc2cc(NC(=O)Nc3ccccc3)ccc2O[C@@H]1CN(C)Cc1ccc(Oc2ccccc2)cc1` the value was “active”; for `C[C@@H]1CCCCO[C@@H](CN(C)C(=O)c2ccccc2)[C@@H](C)CN([C@H](C)CO)C(=O)c2cc(NC(=O)CCC(F)(F)F)ccc2O1`, “inactive”; for `C[C@@H]1CN([C@@H](C)CO)C(=O)c2cc(NS(=O)(=O)c3cccs3)ccc2O[C@@H](C)CCCCO[C@H]1CN(C)Cc1ccc(C(F)(F)F)cc1`, “inactive”.
In the case of `CC(=O)O[C@H]1C[C@@H]2CC[C@@H]3[C@H](CC[C@@]4(C)[C@H]3C[C@H]([N+]3(C)CCCCC3)[C@@H]4OC(C)=O)[C@@]2(C)C[C@@H]1N1CCCCC1` it was “inactive”; in that of `C[C@@H]1CCCCO[C@@H](CN(C)S(=O)(=O)c2cn(C)cn2)[C@H](C)CN([C@@H](C)CO)C(=O)c2cc(NC(=O)Nc3cccc4ccccc34)ccc2O1`, “inactive”; in that of `C[C@@H]1CN([C@@H](C)CO)C(=O)c2cc(NC(=O)C3CCCCC3)ccc2O[C@@H](C)CCCCO[C@H]1CN(C)C(=O)Nc1cccc2ccccc12`, “inactive”.
As for `COc1ccc(NC(=O)N(C)C[C@H]2Oc3ccc(NS(C)(=O)=O)cc3CC(=O)N([C@@H](C)CO)C[C@H]2C)cc1`, the cytotoxicity call was “inactive”.
Consider `COc1ccc(C(=O)O)cc1`, for which the cytotoxicity call was “inactive”.
In the case of `C[C@@H]1CN([C@H](C)CO)C(=O)c2c(c3ccccc3n2C)-c2ccccc2CO[C@@H]1CN(C)Cc1ccc(C(F)(F)F)cc1` it was “inactive”; in that of `O=C(Nc1ccc(C(F)(F)F)cc1)Nc1ccc2c(c1)[C@H]1C[C@@H](CC(=O)N3CCc4ccccc4C3)O[C@H](CO)[C@H]1O2`, “active”; in that of `C[C@@H]1CN([C@@H](C)CO)C(=O)c2cccc(NC(=O)c3nc4ccccc4s3)c2O[C@H]1CN(C)C(=O)Nc1cccc2ccccc12`, “active”.
In the case of `OC[C@@H]1CCCCN1` it was “inactive”; in that of `C[C@H](CO)N1C[C@H](C)[C@@H](CN(C)S(=O)(=O)c2cn(C)cn2)Oc2c(NC(=O)Nc3ccc(F)cc3)cccc2C1=O`, “inactive”.
In the case of `COc1ccc(CN(C)C[C@H]2OCCCC[C@H](C)Oc3ccc(NC(=O)Nc4cccc5ccccc45)cc3C(=O)N([C@H](C)CO)C[C@@H]2C)cc1` it was “inactive”.
With `Cc1noc(C)c1NC(=O)Nc1ccc2c(c1)C(=O)N([C@H](C)CO)C[C@H](C)[C@@H](CN(C)C(=O)Nc1cccc3ccccc13)OCCCC[C@H](C)O2`, the cytotoxicity call was “inactive”.
In the case of `C[C@H](CO)N1C[C@H](C)[C@H](CN(C)Cc2ccc(C(=O)O)cc2)Oc2c(NC(=O)Nc3ccc(C(F)(F)F)cc3)cccc2C1=O` it was “inactive”; in that of `C[C@@H]1CN([C@H](C)CO)C(=O)c2cc(NC(=O)Cn3cnnn3)ccc2O[C@H]1CN(C)Cc1ccc(C(=O)O)cc1`, “inactive”; in that of `C[C@H](CO)N1C[C@H](C)[C@H](CN(C)Cc2ccncc2)Oc2ccc(NS(=O)(=O)c3ccc(F)cc3)cc2CC1=O`, “inactive”.
In the case of `Cc1noc(C)c1S(=O)(=O)Nc1ccc2c(c1)C(=O)N([C@H](C)CO)C[C@@H](C)[C@@H](CN(C)S(=O)(=O)c1ccc(Cl)cc1)O2` it was “inactive”.
In the case of `C[C@@H]1CN([C@H](C)CO)C(=O)c2cc(NC(=O)Nc3ccccc3)ccc2O[C@H]1CN(C)C(=O)Nc1ccc(C(F)(F)F)cc1` it was “inactive”; in that of `Cc1ccc(CSc2ncc(C(F)(F)F)cc2Cl)cc1`, “inactive”.
Turning to `O=C(C[C@H]1CC[C@@H]2[C@H](COC[C@H](O)CN2S(=O)(=O)c2ccccc2)O1)N1CCc2ccccc2C1`, the cytotoxicity call was “inactive”.
For `Cc1noc(C)c1S(=O)(=O)Nc1ccc2c(c1)C(=O)N([C@H](C)CO)C[C@H](C)[C@H](CN(C)C(=O)Nc1ccc(F)cc1)OCCCC[C@@H](C)O2` the value was “inactive”.
Take `COc1ccc(NC(=O)N[C@@H]2CC[C@@H](CCNC(=O)CN3CCOCC3)O[C@@H]2CO)cc1`: the cytotoxicity call is “inactive”.
For `C[C@H](CO)N1C[C@H](C)[C@@H](CN(C)C(=O)CN(C)C)Oc2cc(C#Cc3ccccc3)ccc2S1(=O)=O` the value was “active”; for `Cc1noc(C)c1NC(=O)Nc1ccc2c(c1)C(=O)N([C@H](C)CO)C[C@H](C)[C@@H](CN(C)Cc1ccc(-c3ccccc3)cc1)O2`, “inactive”.
In the case of `O=C(Nc1ccc(C(F)(F)F)cc1)Nc1cccc(Cl)c1` it was “active”; in that of `CNC(=O)[C@H]1O[C@H](n2cnc3c(NCc4cccc(I)c4)nc(Cl)nc32)[C@@H](O)[C@@H]1O`, “inactive”.
In the case of `Cc1ccc(S(=O)(=O)N(C)C[C@H]2OCCCC[C@H](C)Oc3ccc(NC(=O)C4CCCCC4)cc3C(=O)N([C@H](C)CO)C[C@H]2C)cc1` it was “inactive”; in that of `C[C@H](CO)N1C[C@H](C)[C@H](CN(C)Cc2ccc(Oc3ccccc3)cc2)Oc2ccc(NC(=O)Nc3ccc(F)cc3)cc2C1=O`, “active”; in that of `NC[C@H]1CCN(c2ccc(Oc3ccccc3)cc2)C1`, “active”.
Consider `C[C@@H]1CN([C@@H](C)CO)C(=O)c2cc(NC(=O)CCC(F)(F)F)ccc2O[C@@H]1CN(C)Cc1ccc(Oc2ccccc2)cc1`, for which the cytotoxicity call was “active”.
In the case of `C=CCN1C(=O)[C@@]2(O[C@@H](CCn3cc(CCO)nn3)[C@H]([Si](C)(C)c3ccc(OC)cc3)[C@H]2C)c2cc(N3CCC3=O)ccc21` it was “inactive”; in that of `C[C@@H]1CCCCO[C@H](CN(C)C(=O)Nc2ccc3c(c2)OCO3)[C@H](C)CN([C@H](C)CO)C(=O)c2cc(NC(=O)Nc3ccccc3)ccc2O1`, “inactive”; in that of `Cc1ccc(S(=O)(=O)N(C)C[C@@H]2OCCCC[C@H](C)Oc3ccc(NS(=O)(=O)c4ccc(F)cc4)cc3C(=O)N([C@H](C)CO)C[C@H]2C)cc1`, “inactive”.
In the case of `C[C@H](CO)N1C[C@H](C)[C@@H](CN(C)Cc2ccc(-c3ccccc3)cc2)Oc2c(NC(=O)C3CC3)cccc2C1=O` it was “inactive”; in that of `COc1ccc(S(=O)(=O)Nc2ccc3c(c2)C(=O)N([C@H](C)CO)C[C@@H](C)[C@@H](CN(C)Cc2ccc(-c4ccccc4)cc2)O3)cc1`, “active”; in that of `CN([C@@H](c1ccccc1)c1ccccn1)S(=O)(=O)c1cn(C)c(=O)n(C)c1=O`, “inactive”.
For `COc1ccc(S(=O)(=O)Nc2ccc3c(c2)C(=O)N([C@@H](C)CO)C[C@H](C)[C@H](CN(C)C(=O)Nc2ccc(C(F)(F)F)cc2)OCCCC[C@@H](C)O3)cc1` the value was “inactive”; for `CCCn1c(=O)[nH]c2nc(-c3ccc(S(=O)(=O)N4CCN(c5ccc(Cl)cc5)CC4)cc3)[nH]c2c1=O`, “inactive”; for `C[C@@H]1CCCCO[C@@H](CN(C)C(=O)Nc2ccc3c(c2)OCO3)[C@H](C)CN([C@@H](C)CO)C(=O)c2cc(NS(=O)(=O)c3ccc(F)cc3)ccc2O1`, “inactive”.
As to `C[C@@H]1CCCCO[C@H](CN(C)S(C)(=O)=O)[C@@H](C)CN([C@H](C)CO)C(=O)c2cc(NC(=O)Nc3cccc4ccccc34)ccc2O1`, the cytotoxicity call is “inactive”.
In the case of `C[C@H]1CN([C@@H](C)CO)S(=O)(=O)c2ccc(-c3cccc(C(=O)N(C)C)c3)cc2O[C@@H]1CN(C)C(=O)Cc1ccccn1` it was “inactive”; in that of `N[C@@H]1CC[C@@H](CCn2cc(-c3ccccn3)nn2)O[C@H]1CO`, “inactive”; in that of `C[C@H]1CN([C@@H](C)CO)C(=O)c2cc(NC(=O)Cn3cnnn3)ccc2O[C@@H]1CN(C)Cc1ccc(C(=O)Nc2ccccc2N)cc1`, “inactive”.
For `COc1ccccc1CNC(=O)C[C@@H]1CC[C@H]2[C@@H](COC[C@@H](O)CN2C(=O)Nc2ccc(F)cc2)O1` the value was “inactive”.
In the case of `O=C(Cn1cnnn1)NC1C(=O)N2C(C(=O)O)=C(CSc3nncs3)CSC12` (stereo not drawn) it was “inactive”; in that of `C[C@@H]1CN([C@@H](C)CO)C(=O)Cc2cc(NC(=O)Nc3ccc(C(F)(F)F)cc3)ccc2O[C@@H]1CN(C)C(=O)Nc1ccccc1`, “active”.
As for `NCc1cccc2nsnc12`, the cytotoxicity call was “inactive”.
For `O=C(C[C@@H]1C[C@@H]2c3cc(NC(=O)Nc4ccccc4F)ccc3O[C@@H]2[C@@H](CO)O1)NCc1ccc(Oc2ccccc2)cc1` the value was “active”; for `CO[C@H](CN(C)S(=O)(=O)c1ccc(C)cc1)[C@@H](C)CN([C@@H](C)CO)S(=O)(=O)c1cccc(Cl)c1`, “inactive”.
As for `COc1ccc(CN(C)C[C@@H]2Oc3ccc(NS(C)(=O)=O)cc3CC(=O)N([C@H](C)CO)C[C@@H]2C)cc1`, the cytotoxicity call was “inactive”.
In the case of `COCCc1nc2c(c(=O)n(C)c(=O)n2C)n1C` it was “inactive”; in that of `Cc1ccc(S(=O)(=O)N(C)C[C@@H]2Oc3ccc(N(C)C)cc3CC(=O)N([C@@H](C)CO)C[C@H]2C)cc1`, “inactive”.
Turning to `C[C@@H]1CCCCO[C@H](CN(C)S(=O)(=O)c2ccccc2)[C@@H](C)CN([C@@H](C)CO)C(=O)c2cc(NC(=O)Nc3ccc4c(c3)OCO4)ccc2O1`, the cytotoxicity call was “inactive”.
With `COc1ccc(S(=O)(=O)Nc2ccc3c(c2)C(=O)N([C@@H](C)CO)C[C@H](C)[C@@H](CN(C)Cc2ccccc2)OCCCC[C@H](C)O3)cc1`, the cytotoxicity call is “inactive”.
